Compound activity (PubChem)
HPGD block: blocks human HPGD enzyme activity | Potency, µM, for the others: top-dose activity change, negative = inhibition, most hits filed as inhibitors | hit rate 4.3% among 150,000 | purified HPGD, NADH fluorescence kinetic, PGE2 substrate; note: potency is the fitted concentration of half-maximal effect
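NADH formation kinetics: reaction with 30 uM PGE2 and 1 mM NAD+ (final), 20 nM enzyme, Tris-HCl pH 8 with Tween 20, after 15 min compound preincubation at room temperature. Fluorescence change, last versus first of five reads.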
ALDH1A1 inh: ALDH1A1 (human) enzyme inhibition; P00352; Purified ALDH1A1, NADH fluorescence, propionaldehyde substrate; Potency, µM (top dose mostly 75.3 µM), for the others: top-dose activity, negative = inhibition, hits mostly inhibitors; hit rate 7.3% among 220,000;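 note: potency is the fitted concentration of half-maximal effect; plate controls were no enzyme wells and a reference inhibitor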
Target sequence (P00352 whole entry, looked up): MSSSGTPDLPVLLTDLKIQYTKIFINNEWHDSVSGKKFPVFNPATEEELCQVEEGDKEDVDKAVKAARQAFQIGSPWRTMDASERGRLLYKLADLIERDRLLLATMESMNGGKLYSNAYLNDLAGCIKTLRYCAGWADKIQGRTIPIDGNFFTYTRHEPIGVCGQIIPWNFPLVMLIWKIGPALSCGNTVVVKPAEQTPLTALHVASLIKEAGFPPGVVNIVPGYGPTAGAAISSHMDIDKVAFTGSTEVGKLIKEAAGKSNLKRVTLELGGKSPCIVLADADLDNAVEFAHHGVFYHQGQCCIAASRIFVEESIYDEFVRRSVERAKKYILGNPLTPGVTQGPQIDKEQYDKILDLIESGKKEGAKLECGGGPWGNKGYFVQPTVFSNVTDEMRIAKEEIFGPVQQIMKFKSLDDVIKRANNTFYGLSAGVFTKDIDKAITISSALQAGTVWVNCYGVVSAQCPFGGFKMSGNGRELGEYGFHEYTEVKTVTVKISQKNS
PNC assembly inh: inhibitors of perinucleolar compartment assembly. hit rate 3.1% among 140,000. PC3M PTB-GFP, PNC prevalence imaging, 16 h; stronger effect = lower value. activity change (PNC), negative = inhibition, % at 10 µM. AID 2417;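 active = readout at or below -70, meaning at least 70% loss of cells showing the perinucleolar compartment, a nuclear body marking cancer cells; inconclusive = readout between -30 and a set limit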;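 note: plate controls were DMSO wells for no effect and camptothecin positive control wells for full effect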
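Read-out is percentage of cells bearing a perinucleolar compartment, from automated 20x imaging of fixed, Hoechst-stained PC3M PTB-GFP cells. Cells were seeded 4 h, then exposed 16 h to compound (23 nl of library stock) in duplicate plates.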
The depositor's hits bear a star; ? = inconclusive; · = no result shown; [ ] = remark or other dose. In the library only some 11% were active in any assay of this set; here they are far more common. Unless noted, calls come from the whole dose curve; as a rule, active = well fitted inhibition curve with a large enough effect (not every such curve was filed as active); inconclusive = small, poorly fitted or top-dose-only effect, or another doubt; inactive = no such curve, though single readings can be large or run the other way. Unless noted, % is set by controls: 0 for no effect and ±100 for the full control effect.

SMILES	HPGD block	ALDH1A1 inh	PNC assembly inh
CCCCn1nnc(NC(=S)NC(=O)c2ccc(-c3cccc(Cl)c3Cl)o2)n1	·	3.55µM*	-11.0
O=c1cc(CSc2nnnn2-c2ccccc2)nc(Nc2ccc(F)cc2)[nH]1	-5.8%	7.94µM*	?
O=c1c2ccccc2nnn1Cc1nnc(-c2ccccc2Br)o1	28.2µM*	?	?
Cc1cc(CN2CCCCC2)c(O)c(CN2CCCCC2)c1	-9.5%	0.0%[13.5 µM]	·
CCOc1ccc(/C=C2\SC(N3CCc4ccccc4C3)=NC2=O)cc1	22.4µM*	-10.2%	14.0
Cc1ccc(SCCC(=O)N2CCC(C(N)=O)CC2)cc1	·	-13.7%	?
Cc1ccccc1-c1ccc2ncnc(N3CCOCC3)c2c1	·	22.4µM*	·
Cc1ccc(NC(=O)COC(=O)c2ccc3c(c2)OCO3)c(C)c1	·	-4.6%	·
Cc1ccc(S(=O)(=O)NC(CC(=O)NC2CCCC2)c2ccco2)cc1 (centres undefined)	-6.9%	14.1µM*	1.6
O=C(Cn1c(=O)n(-c2ccccc2)c(=O)n1CC(=O)N1CCCCC1)N1CCCCC1	-0.4%	-8.1%	2.8
C=CCn1c(CNc2ccc(C)cc2)nnc1SCC(=O)N/N=C/c1ccc(O)cc1	-15.3%	25.1µM*	21.8
COc1ccc(NC(=O)N2CC3(CCN(C(=O)c4cnccn4)CC3)C2)cc1	-7.0%	4.4%	·
CCCCCCCCCC(=O)NC(CN1CCOCC1)[C@H](O)c1ccccc1 (some centres undefined)	6.1%	-8.4%	·
CCCCC#CC1C=CC(Oc2ccc(OC)cc2)C(CO)O1 (centres undefined)	·	1.9%[13.5 µM]	·
O=C(c1ccc(C(=O)N2CCOCC2)s1)N1CCOCC1	20µM*	3.9%	-16.5
CCOC(=O)C1=C(c2ccccc2)NC(=S)NC1c1cc([N+](=O)[O-])ccc1OC (centres undefined)	-6.9%	3.98µM*	-7.9
O=C(COC(=O)[C@H](Cc1c[nH]c2ccccc12)NC(=O)c1cccs1)NCc1ccccc1	-15.1%	-10.4%	6.7
Nc1ccc(Sc2ccc([N+](=O)[O-])cc2)cc1	·	-7.4%	·
COC(=O)C1=C(C)NC(C)=C(C(=O)OC)C1C(=O)OCC(=O)N1c2ccccc2CC1C (centres undefined)	-23.7%	?	17.6
COc1ccc(CCN2C(=NC(=O)CCC(=O)O)SC3CS(=O)(=O)CC32)cc1OC (centres undefined)	-8.7%	25.1µM*	-8.6
CN1CCc2c(cc(O)c(O)c2Cl)C(c2cccc(Cl)c2)C1 (centres undefined)	7.1%	-3.8%	·
Cc1nn(Cc2ccc(Cl)cc2Cl)c(C)c1NC(=O)CCl	-11.7%	8.91µM*	-9.0
CCOC(=O)c1cc(C)nc(SC)c1C#N	·	39.8µM*	·
O=C(Nc1nccs1)c1ccc(Cl)cc1[N+](=O)[O-]	-1.9%	19.1%	17.9
CC(C)C(=O)Nc1ccc(C(=O)N2CCN(C(=O)c3ccco3)CC2)cc1	-8.9%	-19.6%	?
SMILES	HPGD block	ALDH1A1 inh	PNC assembly inh
Cc1ccc(CSc2nc3c(c(=O)[nH]c(=O)n3C)n2CCC(C)C)cc1	-6.9%	?	2.1
O=C(COc1ccc(Cl)cc1Br)N1CCN(c2ccccc2)CC1	-9.0%	1.3%	-9.9
Cc1cc(C)c2nc(Nc3nc(C)cc(=O)[nH]3)nc(C)c2c1	2.0%	-5.2%	·
O=c1[nH]c(N/N=C/c2ccccc2)nc2ccccc12	?	?	38.9
O=C(O)c1cccc(Nc2nc(Nc3ccccc3)nc(N3CCCC3)n2)c1	·	3.2%	·
CC(C)C[C@@H](CC(=O)N[C@H](CC(=O)N[C@@H]1CCNC[C@H]1C(=O)N[C@H](CC(=O)N[C@@H](CCC(=O)O)CC(=O)O)CC(C)C)C(C)C)NC(=O)[C@@H]1CNCC[C@H]1N	-9.2%	-4.8%	·
CCSc1nc2ccccc2n1CC(=O)O	·	15.2%	·
COc1ccc2[nH]c(=O)c(CN(Cc3ccco3)Cc3nnnn3Cc3ccccc3)cc2c1	?	?	-24.2
O=C1/C(=C/c2cccnc2)CCC/C1=C\c1cccnc1	-16.6%	-3.0%	6.6
O=C(COC(=O)c1cc([N+](=O)[O-])ccc1NCCO)c1ccccc1	-19.2%	25.1µM*	-10.2
CCOC(=O)C1C(=O)C=C(c2ccc(C)cc2)CC1c1cccc([N+](=O)[O-])c1 (centres undefined)	·	2.51µM*	-1.0
O=C(COC(=O)CSc1ccc2ccccc2c1Br)NC1CC1	·	-4.7%	·
CCC(=O)Nc1ccccc1C(=O)OC(c1ccccc1)c1ccccc1	?	?	30.1
Cc1ccc(C2=Nc3ccccc3S[C@@H](c3cccc([N+](=O)[O-])c3)C2)cc1	-29.1%	-11.7%[13.5 µM]	·
Cc1ccc(C(=O)O)cc1NC(=O)CCc1ccccc1	·	8.5%	·
C(#Cc1ccccc1)C[N+]1(CC#Cc2ccccc2)CCCC1	-3.6%	7.4%	92.3
CC(C)NC(=O)c1onc(CSc2ccc(C(C)C)cc2)c1C(=O)O	22.4µM*	?	53.8
CS(=O)(=O)N1CCN(C(=O)c2ccc(-c3ccccc3)cc2)CC1	-11.1%	-10.8%	-83.2*
COc1cc(OC)cc(C(=O)NCCN2CCOCC2)c1	-9.1%	?	40.2
CCOC(=O)CC(=O)CSc1[nH]c(=O)cc(C)c1C#N	14.1µM*	-1.2%	-9.5
CCN(c1ccccc1)S(=O)(=O)c1cnc[nH]1	-5.0%	7.0%	18.7
OCC1OC(n2cnc3c(NCc4ccco4)ncnc32)C(O)C1O (centres undefined)	-12.0%	-0.4%	·
COc1cc(OC)cc(C(=O)OCn2nnc3ccccc3c2=O)c1	-11.2%	-6.5%	-7.6
CC(=O)Nc1ccc(NC(=S)NC(=O)c2ccc([N+](=O)[O-])cc2)cc1	-19.5%	-4.9%	35.9
Nc1nnc(CC(c2ccccc2)c2ccccc2)s1	22.4µM*	1.5%	?
COc1ccc(N2CCN(C(=O)c3cc(=O)[nH]c4ccccc34)CC2)cc1	·	4.6%	·
COc1cc(C)c(C)cc1S(=O)(=O)N1CCN(Cc2ccccc2)CC1	-14.3%	?	-13.2
CN(CC1CCOCC1)C(=O)CC1C(=O)NCCN1Cc1ccc(-c2ccccc2)cc1 (centres undefined)	·	-1.5%	·
O=C(NNc1nc2ccccc2s1)c1ccc(F)cc1	-11.0%	-11.7%	-22.7
CCNC(=O)C/C(C)=N/NC(=O)C1CCCCC1	-3.5%	2.8%	28.6
